# Only a selection was taken, and hits are over-represented in it overall.
# FBPA Giardia inh – Giardia lamblia aldolase inhibition | A8B2U2 | purified Giardia FBPA | Potency, µM (top dose mostly 59.6 µM), for inactives: at the top dose activity, negative = inhibition, usual class: inhibitors | 0.71% of 290,000 active; also: potency is read from the fitted curve at half-maximal effect; % is scaled to controls: 0 for no effect and ±100 for the full control effect; nearly all actives have a fitted effect of over 55% in size
#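 Giardia FBPA (40 nM reagent) was preincubated 10 min at RT with compound (up to 57.5 uM final), then substrate plus GAPDH/TPI/NAD/arsenate coupling system with diaphorase/resazurin was added; resorufin fluorescence (525/598 nm) was read after 20 min.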
# Tb PYK inh – T. brucei pyruvate kinase inhibition. Potency, µM (highest dose often 76.8 µM), for inactives: at the highest dose activity, negative = inhibition, hits mostly inhibitors. TbPYK enzyme, Kinase-Glo Plus ATP luminescence, 45 min. Q57TT1. 0.12% of 410,000 active; also: potency is read from the fitted curve at half-maximal effect; % is scaled to controls: 0 for no effect and ±100 for the full control effect; nearly all actives have a fitted effect of over 50% in size
#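 Glycolytic pyruvate kinase of T. brucei was incubated with substrate, test compound and 130 uM ADP for 45 minutes at room temperature. Luminescent Kinase-Glo Plus signal was measured after 10 minutes.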
# LmPK inhibitor – inhibitors of Leishmania mexicana pyruvate kinase | purified LmPK, Kinase-Glo ATP luminescence, 1 h | 0.37% of 290,000 active | Q27686 | Potency, µM (titrated, usually from 57.5 µM), without a hit: at the highest dose activity change, negative = inhibition, most hits filed as inhibitors; also: potency is read from the fitted curve at half-maximal effect; % is scaled to controls: 0 for no effect and ±100 for the full control effect
# Target sequence (Q27686 whole entry, looked up): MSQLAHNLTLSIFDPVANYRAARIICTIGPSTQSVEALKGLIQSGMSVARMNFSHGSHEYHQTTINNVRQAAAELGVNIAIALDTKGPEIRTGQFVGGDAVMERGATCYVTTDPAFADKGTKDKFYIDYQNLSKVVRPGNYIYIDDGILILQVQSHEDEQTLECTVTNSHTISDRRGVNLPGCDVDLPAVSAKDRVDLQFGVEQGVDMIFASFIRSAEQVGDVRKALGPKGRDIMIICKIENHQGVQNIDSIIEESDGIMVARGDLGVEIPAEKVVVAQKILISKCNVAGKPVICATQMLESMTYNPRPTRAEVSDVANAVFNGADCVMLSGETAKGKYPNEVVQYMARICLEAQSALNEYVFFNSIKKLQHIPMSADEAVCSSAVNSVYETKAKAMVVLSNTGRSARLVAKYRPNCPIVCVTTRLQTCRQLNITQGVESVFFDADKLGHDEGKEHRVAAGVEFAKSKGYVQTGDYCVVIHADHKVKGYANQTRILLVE
#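 ATP generated from ADP (0.1 mM) and PEP (0.5 mM) by 0.1 nM LmPK over 1 h at room temperature (pH 7.2 imidazole buffer) was detected by coupled luciferase luminescence. Values were normalized to uninhibited and no-enzyme wells.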
# CHX counter – counter-screen for Shiga toxin inhibitors: cycloheximide protein synthesis inhibition; cell reporter, cycloheximide protein synthesis inhibition counterscreen; max response, %; 12% of 300,000 active; in the data active = max response mostly above about 13%, no sharp cut-off; inactive = mostly below about 14%; also: read at 38.3 µM for the half of the compounds with a filed dose; 0% is about no effect
# RE007 growth inh – less growth of the S. pombe RE007 Vpr strain; S. pombe RE007 Vpr strain, BacTiter-Glo ATP luminescence, 24 h; Potency, µM (doses to about 92.2 µM), without a hit: at the top dose activity change, negative = less growth, actives largely listed as inhibitors; 0.21% of 360,000 active; AID 651644; active = well fitted falling curve with a large enough effect; inconclusive = small, poorly fitted or top-dose-only effect; inactive = no such curve, though single readings can be large or run the other way; also: potency is read from the fitted curve at half-maximal effect; % is scaled to controls: 0 for no effect and ±100 for the full control effect; nearly all actives have a fitted effect of over 50% in size
#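 Fission yeast strain RE007, carrying one chromosomally integrated HIV-1 vpr copy, was seeded at OD 0.01 in PMG+AL medium with 23 nL pinned compound. After 24 h at 30 °C and 99% humidity, viability was read by BacTiter-Glo luminescence.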
# Shiga toxin inh – Shiga toxin inhibition; Vero cells, Shiga toxin protein synthesis inhibition reporter; inhibition, % at 38.7 µM; 9.2% of 290,000 active; in the data active = inhibition mostly above about 28%, no sharp cut-off; inactive = mostly below about 43%; also: 0% is about no effect
# * marks the source's active call; other numbers are inactive results; u = inconclusive; x = not tested or not shown; [ ] = remark or other dose. Unless noted, calls follow the shape of the dose curve; as a rule, active = well fitted curve in the direction sought with a large enough effect; inconclusive = small, poorly fitted or top-dose-only effect, or another doubt; inactive = no such curve, though single readings can be large; an effect the other way counts as inactive or inconclusive.
SMILES,FBPA Giardia inh,Tb PYK inh,LmPK inhibitor,CHX counter,RE007 growth inh,Shiga toxin inh
CCOC(=O)c1cnc2c(N=Nc3cccc(Cl)c3)c(N)nn2c1N,4.9%,x,1.5%,7.3,x,-5.7
Cc1ccc2nc(NCc3ccccc3Cl)c3nnnn3c2c1,x,1.5%,x,x,x,x
Cc1cccc(NC(=S)NNC(=O)c2csc(C(C)C)c2)c1,1.4%,-7.4%,-7.5%,42.4*,8.4%,41.7*
Clc1ccc(-c2cn3c(n2)SCC3)cc1,0.1%,1.9%,7.9%,38.3*,-21.9%,161.8*
C=CCNC(=S)Nc1cccc(N)c1,u,2.5%,2.3%,-0.8,13.5%,5.5
Cc1cccc(C=CC(=O)c2ccccc2)c1,x,10.2%,x,x,u,x
CN(Cc1ccccc1)C(=O)CC(=O)N(C)Cc1ccccc1,14.5%,2.4%,-1.7%,27.5*,0.0%,52.1*
CC(=O)Nc1ccccc1C(F)(F)F,6.1%,6.2%,-1.1%,-1.7,17.6%,-6.9
Cc1cc(NC(=O)CCc2nc3cccnc3n2Cc2cccs2)ccc1Br,x,-8.1%,x,x,x,x
CC(NC(=O)NC(=O)c1ccc(Cl)cc1Cl)C1CC1 (centres undefined),5.6%,2.5%,-0.6%,39.2*,37.4%,167.2*
Cc1ccc(-n2ncc(C(=O)Nc3ccc4c(c3)OCCO4)c2C2CCN(C(=O)OC(C)(C)C)CC2)cc1C,x,-0.4%[15.4 µM],x,x,x,x
O=C(CSCc1ccc(Cl)cc1)Nc1ccc2c(c1)OCCO2,-1.9%,3.1%,1.7%,35.6,9.1%,96.2*
CC1CCc2nc(/C(C#N)=C/c3ccncc3)sc2C1 (centres undefined),-5.1%,1.6%,1.3%,38.2*,-14.9%,96.3*
O=S(=O)(Nc1ccc(-c2ccc(N3CCCC3)nn2)cc1)c1cc(F)ccc1F,x,1.1%,x,x,x,x
CN1CCN(c2ncc3c(n2)CCN(Cc2ccccc2Cl)C3)CC1,x,3.4%,x,x,x,x
CCOC(=O)C(C)n1cnc2sc3c(c2c1=O)CCC3 (centres undefined),-8.1%,-0.2%,0.9%,-6.8,19.4%,-11.3
CC1CCN(CCCOc2ccc(Br)cc2Cl)CC1,u,-1.3%,-10.1%,21.7*,13.1%,29.3*
COc1ccc(C(=O)Nc2ccc(F)cc2F)cc1OC,3.2%,6.8%,-10.0%,12.8,6.8%,-13.4
CCN(CC)c1ccc(/C=N\NC(=O)c2cccc3cc[nH]c23)cc1,-5.1%,3.8%,-0.2%,31.8*,-5.7%,43.2*
Cc1ccc(NC(=O)Cc2ccc(NC(=O)N3CCCCc4ccccc43)cc2)cc1Cl,x,-0.8%,x,x,x,x
COc1ccc(/C=N/N2CCOCC2)cc1COc1ccc(F)cc1,-10.3%,4.4%,-9.0%,35.0*,0.9%,25.4
CCC(C)NC(=O)C1CCN(C(=O)c2ccc(-n3ccc4ccccc43)s2)CC1 (centres undefined),x,-6.2%,x,x,x,x
CCC1(Cc2ccc(N)cc2)CCC(=O)NC1=O (centres undefined),x,0.0%[157 µM],x,x,x,x
Cc1ccccc1C(=O)N1CCN(CCc2ccccn2)CC1,x,8.1%,x,x,x,x
COc1ccc(CNc2nc3ccccc3n2C)c(O)c1,0.1%,-11.8%,-12.8%,38.6*,-24.2%,69.3*
CS(=O)(=O)N1CCc2cc(C(=O)Nc3ccc(COCC(F)(F)F)cc3)ccc21,-8.2%,-1.5%,8.6%,-8.1,-3.9%,x
CCOC(=O)c1ccc(NC(=O)CN(C)S(=O)(=O)c2ccc(Br)s2)cc1,-0.9%,2.7%,0.7%,16.4*,4.5%,22.8
Cc1cc(/C=C(\C#N)C(=O)NCc2ccco2)c(C)n1C1CCCC1,0.3%,-2.7%,4.9%,50.9*,1.3%,85.0*
CC(C)(C)N1C(=O)c2ccccc2NC(=O)N1Cc1ccccc1,0.0%,-3.8%,3.0%,0.8,1.8%,-15.9
CC(C)C(O)(C#CCN1CCCCCC1)c1ccccc1 (centres undefined),3.4%,-1.0%,4.2%,14.5*,0.0%,-6.3

# Compound activity as filed in PubChem BioAssay.
